PubChem BioAssay AID2615 (Southern Research Specialized Biocontainment Screening …, 2010)
Calls of active or inactive are those of the source. No rule for the calls is given here.

Experiment: SV40 cytopathic effect inhibition and cytotoxicity, confirmation, SV40 T antigen inhibitor project, BSC cells (AID 2615)
Details: BSC cells SV40 infection; outcome: CPE inhibition; viability: CPE inhibition, viability, at 100 µM, stronger effect = lower value; series mostly up to 200 µM; CPE inhibition: at the top concentration

| SMILES | outcome | viability [%] | CPE inhibition |
| --- | --- | --- | --- |
| ClC(Cl)(c1nnnn1-c1ccc(Br)cc1)c1nnnn1-c1ccc(Br)cc1 | inactive | -0.31 | – |
| Nc1nc2ccc(S(=O)(=O)N3CCCCC3)cc2s1 | – | 0.95 | 0% (inactive) |
| CCN(CC)C(=O)c1ccc2nc(N)sc2c1 | inactive | 87.6 | – |
| ClC(Cl)(c1nnnn1-c1ccccc1)c1nnnn1-c1ccccc1 | – | 0.34 | – |
| Nc1nc2ccc(C(=O)N3CCOCC3)cc2s1 | inactive | 101 | – |
| Nc1nc2ccc(C(=O)N3CCCCC3)cc2s1 | inactive | 103 | – |
| Cc1ccc2c(c1)C1C=CCC1C(C(=O)O)N2 (configuration not stated) | inactive | 41.3 | – |
| COc1ccc(-n2nnnc2C(Cl)(Cl)c2nnnn2-c2ccc(OC)cc2)cc1 | – | 6.3 | 0% (inactive) |
| Cc1cc(C)c2c(=O)n(CC(=O)Nc3cccc(Cl)c3C)sc2n1 | – | 2.65 | 0% (inactive) |
